Read-out in assay [1]: Tumor necrosis factor receptor superfamily member 6 (Homo sapiens) (UniProt P25445)
The assay is described as follows: LTEA_HepaRG_FAS: Life Technologies and Expression Analysis (LTEA) Assay for Fas cell surface death receptor (FAS) using HepaRG (AID 2283447). The note with it: mRNA level, 48 h; actives raise or lower the signal. The method, boiled down:
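Differentiated HepaRG cells in serum-free induction medium were exposed 48 h to 8 half-log concentrations up to 100 uM in 0.5% DMSO, in duplicate. FAS mRNA was measured by qRT-PCR normalised to ACTB, GAPDH and POLR2A; bidirectional fit versus DMSO.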

Read-out in assay [2]: Fatty acid synthase (Homo sapiens) (UniProt P49327)
As to the kind of experiment: LTEA_HepaRG_FASN: Life Technologies and Expression Analysis (LTEA) Assay for Fatty Acid Synthase (FASN) using HepaRG (AID 2283448). The note with it: mRNA level, 48 h; actives raise or lower the signal. The method, boiled down:
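Differentiated human HepaRG cells were exposed for 48 h in serum-free induction medium to eight half-log concentrations up to 100 uM in 0.5% DMSO, in duplicate. FASN mRNA was quantified by TaqMan qRT-PCR, normalized to ACTB/GAPDH/POLR2A, and fitted bidirectionally against DMSO.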

Read-out in assay [3]: Cyclin D2 (CCND2), CCND2 (gene 894)
As to the kind of experiment: LTEA_HepaRG_CCND2: Life Technologies and Expression Analysis (LTEA) Assay for Cyclin D2 (CCND2) using HepaRG (AID 2283449).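 Note: CCND2 transcript measured by TaqMan qRT-PCR and normalised to three housekeeping genes.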 The note with it: mRNA level, 48 h; actives raise or lower the signal. The method, boiled down: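 Chemicals in 0.5% DMSO, eight half-log concentrations from 100 uM top, were applied in duplicate for 48 h to human HepaRG cells in serum-free induction medium. CCND2 mRNA by TaqMan qRT-PCR, normalised to ACTB/GAPDH/POLR2A; bidirectional fit versus DMSO.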

Read-out in assay [4]: Cyclin Dependent Kinase Inhibitor 1A (CDKN1A), CDKN1A (gene 1026)
As to the kind of experiment: LTEA_HepaRG_CDKN1A: Life Technologies and Expression Analysis (LTEA) Assay for Cyclin Dependent Kinase Inhibitor 1A (CDKN1A) using HepaRG (AID 2283450). As to conditions: mRNA level, 48 h; actives raise or lower the signal. The method, boiled down:
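HepaRG, 48 h dosing, 8-pt half-log series from 100 uM top, 0.5% DMSO vehicle, duplicates. Readout: TaqMan qRT-PCR of CDKN1A transcript, housekeeping-normalized (ACTB, GAPDH, POLR2A). Up/down curve fit relative to DMSO.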

Read-out in assay [5]: Cyclin D1 (CCND1), CCND1 (gene 595)
As to the kind of experiment: LTEA_HepaRG_CCND1: Life Technologies and Expression Analysis (LTEA) Assay for Cyclin D1 (CCND1) using HepaRG (AID 2283451).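 For AC50: TaqMan qRT-PCR transcript level normalised to ACTB GAPDH and POLR2A housekeeping genes.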 As to conditions: mRNA level, 48 h; actives raise or lower the signal. The method, boiled down:
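qRT-PCR (Fluidigm 96.96 array) read-out of transcript level, housekeeping-normalized (ACTB/GAPDH/POLR2A). HepaRG cells, 48 h chemical exposure, 8-point half-log series from 100 uM, 0.5% DMSO vehicle; gain or loss relative to DMSO baseline.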

Read-out in assay [6]: catalase (CAT), CAT (gene 847)
The assay is described as follows: LTEA_HepaRG_CAT: Life Technologies and Expression Analysis (LTEA) Assay for catalase (CAT) using HepaRG (AID 2283452). The note with it: mRNA level, 48 h; actives raise or lower the signal. The method, boiled down:
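HepaRG cells in serum-free induction medium, 0.5% DMSO vehicle, exposed 48 h in duplicate over 8 half-log concentrations from 100 uM. CAT mRNA measured by qRT-PCR, normalized to ACTB, GAPDH, POLR2A; bidirectional fit versus DMSO.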

Read-out in assay [7]: flavin-containing dimethylaniline monooxygenases 3 (FMO3), FMO3 (gene 2328)
The assay is described as follows: LTEA_HepaRG_FMO3: Life Technologies and Expression Analysis (LTEA) Assay for flavin-containing dimethylaniline monooxygenases 3 (FMO3) using HepaRG (AID 2283453).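 For AC50: FMO3 transcript by TaqMan qRT-PCR normalized to ACTB GAPDH and POLR2A.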 The note with it: mRNA level, 48 h; actives raise or lower the signal. The method, boiled down:
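HepaRG, 48 h exposure, 8-pt half-log series from 100 uM, 0.5% DMSO vehicle, duplicates; FMO3 transcript by Fluidigm TaqMan qRT-PCR, housekeeping-normalized; gain/loss fit vs DMSO.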

Read-out in assay [8]: Cytochrome P450 (CYP1A1), CYP1A1 (gene 1543)
The assay is described as follows: LTEA_HepaRG_CYP1A1: Life Technologies and Expression Analysis (LTEA) Assay for Cytochrome P450 (CYP1A1) using HepaRG (AID 2283454). As to conditions: mRNA level, 48 h; actives raise or lower the signal. The method, boiled down:
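qRT-PCR read-out: CYP1A1 transcript normalized to three housekeeping genes, fitted bidirectionally against 0.5% DMSO vehicle baseline. Human HepaRG cells, 48 h chemical exposure, 8-point half-log series topping at 100 uM.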

Read-out in assay [9]: CFLAR gene, CFLAR (gene 8837)
As to the kind of experiment: LTEA_HepaRG_CFLAR: Life Technologies and Expression Analysis (LTEA) Assay for CFLAR gene using HepaRG (AID 2283455). The note with it: mRNA level, 48 h; actives raise or lower the signal. The method, boiled down:
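Differentiated HepaRG cells in serum-free induction medium were exposed 48 h in duplicate to eight half-log concentrations up to 100 uM in 0.5% DMSO; mRNA measured by TaqMan qRT-PCR, normalized to ACTB, GAPDH, POLR2A; bidirectional fitting versus DMSO.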

Read-out in assay [10]: Forkhead box O1 (FOXO1), FOXO1 (gene 2308)
As to the kind of experiment: LTEA_HepaRG_FOXO1: Life Technologies and Expression Analysis (LTEA) Assay for Forkhead box O1 (FOXO1) using HepaRG (AID 2283456). The note with it: mRNA level, 48 h; actives raise or lower the signal. The method, boiled down:
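Differentiated HepaRG cells, in serum-free induction medium with 0.5% DMSO, exposed 48 h in duplicate to 8-point half-log series from 100 uM. FOXO1 mRNA measured by TaqMan qRT-PCR, normalized to ACTB, GAPDH, POLR2A; bidirectional fit versus DMSO.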

Assay [11] in a line: CEETOX_H295R_OHPREG: CeeTox H295R High-throughput Steroidogenesis Assay for OH-Pregnenolone (OHPREG) (AID 2283434). As to conditions: actives raise or lower the signal. The method, boiled down: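 H295R cells pre-stimulated 48 h with 10 uM forskolin, then exposed 48 h to chemical in 0.1% DMSO. 17alpha-hydroxypregnenolone in medium quantified by MTBE extraction and HPLC-MS/MS; bidirectional fit versus DMSO, viability checked by MTT.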

Assay [12] can be described thus: CEETOX_H295R_ESTRADIOL: CeeTox H295R High-throughput Steroidogenesis Assay for Estradiol (AID 2283440).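 Note: estradiol secreted into medium quantified by LC-MS/MS after dansyl derivatisation.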 As to conditions: actives raise or lower the signal. The method, boiled down: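 H295R, 48 h forskolin (10 uM) prestim → 48 h compound, 0.1% DMSO final. Estradiol in medium: MTBE extraction, dansyl chloride derivatization, LC-MS/MS. Fit bidirectional vs DMSO baseline; MTT viability in same wells.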

Assay [13] in a line: CEETOX_H295R_ESTRONE: CeeTox H295R High-throughput Steroidogenesis Assay for Estrone (AID 2283441).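 Note: estrone secreted into medium measured by LC-MS/MS after dansyl derivatization.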 As to conditions: actives raise or lower the signal. The method, boiled down: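 H295R cells; 48 h forskolin (10 uM) prestimulation; 48 h compound exposure, 0.1% DMSO final. Medium estrone: MTBE extraction, dansyl derivatization, HPLC-MS/MS. Bidirectional fit vs DMSO.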
Assay [14] is described as follows: CEETOX_H295R_PROG: CeeTox H295R High-throughput Steroidogenesis Assay for Progesterone (PROG) (AID 2283442). As to conditions: actives raise or lower the signal. The method, boiled down: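 Progesterone read-out: HPLC-MS/MS on MTBE extracts of conditioned medium after 48 h chemical exposure of forskolin-primed (10 uM, 48 h) H295R cells. Gain or loss of signal was fitted relative to DMSO baseline.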

Assay [15] can be described thus: CEETOX_H295R_11DCORT: CeeTox H295R High-throughput Steroidogenesis Assay for 11-Deoxycortisol (11DCORT) (AID 2283432).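 Note: 11-deoxycortisol secreted into the medium measured by LC-MS/MS.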 As to conditions: actives raise or lower the signal. The method, boiled down:
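H295R cells prestimulated 48 h with 10 uM forskolin, then exposed 48 h to chemical in 0.1% DMSO. 11-Deoxycortisol in medium quantified by HPLC-MS/MS after MTBE extraction; bidirectional fit versus DMSO. MTT viability read in same wells.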

Assay [16] in a line: CEETOX_H295R_CORTIC: CeeTox H295R High-throughput Steroidogenesis Assay for Corticosterone (CORTIC) (AID 2283437).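 Note: corticosterone secreted into medium quantified by mass spectrometry.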 The note with it: actives raise or lower the signal. The method, boiled down:
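H295R adrenal cells prestimulated 48 hours with 10 uM forskolin, then exposed 48 hours to chemical in 0.1% DMSO. Corticosterone in medium measured by HPLC-MS/MS after MTBE extraction; MTT viability in the same wells; bidirectional fit versus DMSO.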

A short description of assay [17]: CEETOX_H295R_CORTISOL: CeeTox H295R High-throughput Steroidogenesis Assay for Cortisol (AID 2283438).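 Note: cortisol secreted into medium quantified by LC-MS/MS.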 As to conditions: actives raise or lower the signal. The method, boiled down: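 H295R human adrenal cells were prestimulated 48 h with 10 uM forskolin, then exposed 48 h to test chemical (0.1% DMSO final). Medium cortisol was quantified by HPLC-MS/MS after MTBE extraction; bidirectional fitting relative to DMSO baseline.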

A short description of assay [18]: CEETOX_H295R_DOC: CeeTox H295R High-throughput Steroidogenesis Assay for DOC (AID 2283439). The note with it: actives raise or lower the signal. The method, boiled down: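 H295R adrenal cells prestimulated 48 h with 10 uM forskolin, then exposed 48 h to test chemical (0.1% DMSO final). Medium 11-deoxycorticosterone extracted with MTBE, quantified by HPLC-MS/MS; bidirectional fit versus DMSO baseline; MTT viability in same wells.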

Calls of active or inactive are those of the source. Rule for the calls: active = hit-call score of the fitted dose curve at least 0.9, where 1 is the maximum; inactive = score below 0.9.

Sequence of Fatty acid synthase (Homo sapiens) (P49327 whole entry, looked up): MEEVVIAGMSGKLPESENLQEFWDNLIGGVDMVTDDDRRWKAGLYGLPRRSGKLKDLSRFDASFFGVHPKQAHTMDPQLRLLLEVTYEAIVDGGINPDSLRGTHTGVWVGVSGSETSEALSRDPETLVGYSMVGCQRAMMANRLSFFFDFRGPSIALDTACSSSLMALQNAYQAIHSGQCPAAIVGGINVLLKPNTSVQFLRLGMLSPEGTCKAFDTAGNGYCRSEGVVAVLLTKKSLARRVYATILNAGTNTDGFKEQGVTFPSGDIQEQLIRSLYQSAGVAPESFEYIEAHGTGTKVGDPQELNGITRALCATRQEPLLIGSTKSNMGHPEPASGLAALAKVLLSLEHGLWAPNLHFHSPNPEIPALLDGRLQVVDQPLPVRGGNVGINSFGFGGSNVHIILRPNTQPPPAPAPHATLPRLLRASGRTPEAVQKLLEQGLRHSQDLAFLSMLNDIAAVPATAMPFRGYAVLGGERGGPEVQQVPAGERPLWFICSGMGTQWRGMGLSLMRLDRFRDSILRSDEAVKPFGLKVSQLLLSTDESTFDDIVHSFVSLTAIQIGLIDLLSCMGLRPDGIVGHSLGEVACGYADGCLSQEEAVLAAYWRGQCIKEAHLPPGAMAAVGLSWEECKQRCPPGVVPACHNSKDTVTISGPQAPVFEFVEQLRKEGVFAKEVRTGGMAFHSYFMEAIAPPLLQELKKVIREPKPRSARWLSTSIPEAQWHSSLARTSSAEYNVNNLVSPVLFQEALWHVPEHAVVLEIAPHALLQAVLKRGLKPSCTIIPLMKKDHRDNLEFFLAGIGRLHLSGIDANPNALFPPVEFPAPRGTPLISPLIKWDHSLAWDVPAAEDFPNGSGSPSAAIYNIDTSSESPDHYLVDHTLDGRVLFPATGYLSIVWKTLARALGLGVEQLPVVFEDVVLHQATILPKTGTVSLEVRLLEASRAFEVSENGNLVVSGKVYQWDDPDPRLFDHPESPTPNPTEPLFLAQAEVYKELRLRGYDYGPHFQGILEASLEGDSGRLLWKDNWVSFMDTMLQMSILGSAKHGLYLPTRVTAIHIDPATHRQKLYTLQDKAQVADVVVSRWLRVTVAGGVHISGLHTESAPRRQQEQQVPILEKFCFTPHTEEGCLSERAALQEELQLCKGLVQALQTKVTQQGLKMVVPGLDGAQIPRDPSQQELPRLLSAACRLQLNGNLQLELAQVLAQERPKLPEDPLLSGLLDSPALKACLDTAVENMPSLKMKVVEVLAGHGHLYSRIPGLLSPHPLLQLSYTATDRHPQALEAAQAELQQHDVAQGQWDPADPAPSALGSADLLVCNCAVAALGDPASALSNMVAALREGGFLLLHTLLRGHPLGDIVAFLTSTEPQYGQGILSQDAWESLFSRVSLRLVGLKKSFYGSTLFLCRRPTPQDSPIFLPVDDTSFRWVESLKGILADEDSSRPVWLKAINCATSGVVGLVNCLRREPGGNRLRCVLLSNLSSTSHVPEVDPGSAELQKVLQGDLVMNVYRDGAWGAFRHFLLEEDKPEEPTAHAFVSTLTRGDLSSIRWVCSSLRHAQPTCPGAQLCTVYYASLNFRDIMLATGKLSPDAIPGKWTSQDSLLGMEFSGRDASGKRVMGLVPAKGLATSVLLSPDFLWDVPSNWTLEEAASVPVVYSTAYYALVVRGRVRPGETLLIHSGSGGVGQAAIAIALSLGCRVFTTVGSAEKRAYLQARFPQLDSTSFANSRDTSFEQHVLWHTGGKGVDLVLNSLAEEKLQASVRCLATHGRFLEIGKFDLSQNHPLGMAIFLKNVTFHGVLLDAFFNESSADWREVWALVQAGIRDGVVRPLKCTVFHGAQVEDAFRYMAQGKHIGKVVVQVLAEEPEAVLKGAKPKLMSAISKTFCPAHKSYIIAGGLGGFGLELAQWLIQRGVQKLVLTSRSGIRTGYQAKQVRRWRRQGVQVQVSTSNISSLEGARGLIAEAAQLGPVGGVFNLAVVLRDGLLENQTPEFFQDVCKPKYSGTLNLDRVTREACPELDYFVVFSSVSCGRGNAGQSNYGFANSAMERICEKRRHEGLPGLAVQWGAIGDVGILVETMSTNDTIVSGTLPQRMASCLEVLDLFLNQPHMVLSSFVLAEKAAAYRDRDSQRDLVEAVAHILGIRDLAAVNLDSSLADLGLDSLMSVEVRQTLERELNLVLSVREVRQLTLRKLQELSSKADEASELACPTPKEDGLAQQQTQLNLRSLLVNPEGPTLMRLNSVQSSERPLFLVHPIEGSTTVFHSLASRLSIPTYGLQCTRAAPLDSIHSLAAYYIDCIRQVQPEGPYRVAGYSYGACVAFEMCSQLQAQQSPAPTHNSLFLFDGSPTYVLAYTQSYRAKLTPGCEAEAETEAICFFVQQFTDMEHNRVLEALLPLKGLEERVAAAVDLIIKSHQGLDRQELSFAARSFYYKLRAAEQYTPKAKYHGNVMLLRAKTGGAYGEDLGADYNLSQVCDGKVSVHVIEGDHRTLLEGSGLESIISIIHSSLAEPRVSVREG

In general, AC50 refers to the concentration at which the activity in the assay is half-maximal. As for `c1ccc(C(O[C@@H]2CCCN(CCc3ccc4c(c3)OCO4)C2)c2ccccc2)cc1`, the AC50 is 50 µM (active) in [1]; 79.9 µM (active) in assay [2]; 77.7 µM (active) in assay [4]; 50 µM (active) in assay [5]; 69.7 µM (active) in assay [6]; 70 µM (active) in assay [7]. The AC50 in [8] is 13.2 µM (active). In addition, the call in [3], in assay [9] and in assay [10] was inactive.
`CCCCCCCC1CCC(=O)O1` (stereo not given): the outcome in assay [11], in assay [12], in assay [13], in [14], in assay [1] and in assay [2] was inactive. Moreover, the result in assay [3], in [4], in assay [5], in assay [6], in assay [7] and in [9] was inactive. The call in [10] was inactive.
As for `c1ccc2c(c1)-c1cccc3c1c-2cc1ccccc13`, the AC50 in assay [15] is 2.55 µM (active); in [11], 2 µM (active); in [18], 1.84 µM (active); in assay [2] it was 13.7 µM (active); in [5], 5.32 µM (active); in assay [6] it was 15.1 µM (active). In addition, the AC50 in assay [7] was 18.4 µM (active); in assay [8] it was 0.851 µM (active); in [9] it was 10.6 µM (active); in [10], 5.04 µM (active). For the same compound, the compound was called inactive in assay [16], in assay [17], in [12], in [13], in assay [1] and in assay [3]. Besides, in assay [4], the result was inactive.
`c1ccc2ncccc2c1`: the outcome in assay [1], in assay [2], in assay [3], in assay [4], in [5] and in [6] was inactive. For the same compound, the call in assay [7], in [9] and in assay [10] was inactive. For the same compound, in assay [8], the AC50 is 83.2 µM (active).

Values taken from PubChem BioAssay (EPA / NIEHS).
